Compounds with a hit are over-represented: about 7.8% of the library has one in this group of screens.
VACV mCherry inh: vaccinia inhibition (mCherry reporter); Potency, µM (highest dose often 36.5 µM), usual class: inhibitors; actives 0.63% (n = 310,000); Vaccinia virus mCherry reporter infection, fluorescence; calls by dose curve; tested in A549 cells; note: nearly all actives have a fitted effect of over 35% in size
MARV entry inh: blocks Marburg virus binding to or entry into cells | Marburg virus pseudotyped entry inhibition, cell reporter | Potency, µM (series often up to 37.8 µM), usual class: inhibitors | actives 1.8% (n = 300,000); calls by dose curve; tested in HEK293 cells
HCV inhibitor: blocks hepatitis C virus; actives 3.4% (n = 340,000); Potency, µM (highest dose often 41.8 µM), actives largely listed as inhibitors; AID 651820; Huh7.5.1 HCVcc-Cre infection, luciferase reporter, 44 h; active = well fitted inhibition curve with a large enough effect; inconclusive = small, poorly fitted or top-dose-only effect, or another doubt; inactive = no such curve, though single readings can be large or run the other way
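Infectious HCV cell culture screen: compound-treated cells (1,000/well, pre-plated 4 h) are infected with HCVcc-Cre at roughly 0.5 moi and grown 44 h. Infection is quantified by luciferase signal after 15 min substrate incubation at room temperature.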
HCMV inh: inhibitors of human cytomegalovirus | HFF cells, HCMV-luciferase reporter, 72 h; stronger effect = lower value | activity change, negative = inhibition, % at 57.5 µM | actives 4.5% (n = 410,000) | AID 1259415; in the data active = activity change below about -60%; inconclusive = no clear call, values can overlap the other calls; inactive = above about -39%
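After 16 h attachment at 37C, HFF cells received test compound and HCMV-luciferase (1 PFU/cell); reporter luminescence read 72 h later, data normalized against buffer-only and known inhibitor Salinomycin.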
Vaccinia Venus: inhibitors of vaccinia virus (Venus reporter); Vaccinia virus Venus reporter expression, fluorescence; Potency, µM (highest dose often 36.5 µM), most hits filed as inhibitors; actives 0.46% (n = 330,000); AID 720580; calls by dose curve; tested in A549 cells; note: nearly all actives have a fitted effect of over 30% in size
Lassa entry inh: Lassa virus entry inhibition | actives 1.2% (n = 300,000) | Potency, µM (series often up to 37.9 µM), hits mostly inhibitors | Lassa virus pseudotype entry inhibition, cell reporter; calls by dose curve; tested in HEK293 cells; note: nearly all actives have a fitted effect of over 50% in size
Numbers stand for hits; i = inactive; ? = inconclusive; nt = no result given; ! = a repeat was not active; [ ] = remark or other dose.

SMILES	VACV mCherry inh	MARV entry inh	HCV inhibitor	HCMV inh	Vaccinia Venus	Lassa entry inh
O=C(CCCN1C(=O)/C(=C/c2ccco2)SC1=S)Nc1ccccc1C(=O)O	nt	nt	i	i	nt	nt
Cc1cccc(C(=O)Nc2ccc(C(=O)/C=C/c3ccncc3)cc2)c1	i	?	i	-101	i	?
COc1ccc2c(CNCc3cccs3)c(C(=O)O)n(Cc3ccc(F)cc3)c2c1	i	nt	nt	i	i	i
O=C(c1ccc2ccccc2c1)C1CCCN(C(=O)CN2C(=O)CSC2=O)C1 (stereo not drawn)	i	i	i	-68	i	i
CCOC(=O)CCN1C(=O)[C@H]2[C@H]3[C@H](O)[C@H](O)C/C(=N\NC(=O)OCc4ccc(OC)cc4)[C@H]3CC[C@H]2C1=O	nt	i	nt	nt	nt	nt
CCc1ccc(CNC(=O)CN2C(=O)c3cccnc3Oc3ccc(Cl)cc32)cc1	i	nt	nt	i	i	i
Cc1[nH]c2ccccc2c1/C=N/Nc1nc2ccccc2[nH]1	?	?	?	-97.7	i[7.34 µM]	?
O=C(Nc1ccccc1)Nc1ccc2c(c1)CCC2	nt	nt	i	i	nt	nt
CC(C)=CCC/C(C)=C/Cc1c(O)ccc(C(=O)/C=C/c2ccc(O)cc2)c1O	?	i	25µM	i	i	?
O=C(CSc1ccc2ccccc2n1)N/N=C/c1ccc(O)cc1	nt	nt	i	i	nt	nt
Oc1c(C(Nc2cccc(C(F)(F)F)c2)c2cccnc2)ccc2cccnc12 (stereo not drawn)	i	?	11µM	i	i	?
O=[N+]([O-])c1ccc(Cl)c(/C=N/Nc2nc(N3CCOCC3)nc(N3CCOCC3)n2)c1	nt	0.052µM	?	i	nt	i
COCCCNc1cc(C)nc2ccccc12	i	i	i	i	i	i
COc1cc2nc(N3CCOCC3)nc(NC3CC3)c2cc1OC	i	nt	nt	nt	i	nt
CCCCC(=O)NC(c1ccccc1)c1ccc2cccnc2c1O (stereo not drawn)	1.6µM	?	2.8µM	-100	?	?
CCOC(=O)c1c(-c2ccccc2)[nH]c2ccc(O)cc12	nt	?	11µM	i	?	i
CCOC(=O)c1c(C)[nH]c(C)c1S(=O)(=O)NCC(=O)N1CCN(c2ccccc2OC)CC1	i	nt	nt	i	i	i
CCOc1ccc(-c2cc(C(=O)O)c3ccccc3n2)cc1	nt	20.6µM	i	i	nt	11.6µM
CC1CC(C)CN(c2ncc3c(n2)CC(c2ccccc2)CC3=O)C1 (stereo not drawn)	nt	i	i	i	i	2.8µM
Cc1nc(NC(=O)/C=C/c2ccccc2)n[nH]1	i	?	?	-96	i	?
CC1CCCCN1CCCNC(=O)Cn1ncc2c3ccccc3n(Cc3ccccc3)c2c1=O (stereo not drawn)	i	?	nt	i	i	i
COc1cc(C2NC(=S)NC3=C2CCc2ccccc23)cc(OC)c1OC (stereo not drawn)	i	i	i	i	i	i
c1ccc(CCc2nnc3n2CCN(Cc2ccc4ccccc4n2)CC3)cc1	i	nt	nt	nt	i	nt
Cc1sc(NC(=S)NC(=O)c2ccc(C(C)(C)C)cc2)c(C#N)c1C	nt	8.2µM	?	?	nt	?
Cc1nc(NC(C)c2ccccc2)c2oc3ccccc3c2n1 (stereo not drawn)	?	?	6.31µM	-65.4	?	?
SMILES	VACV mCherry inh	MARV entry inh	HCV inhibitor	HCMV inh	Vaccinia Venus	Lassa entry inh
COc1ccccc1N(C)S(=O)(=O)c1ccc(C(=O)Nc2cc(F)ccc2C)cc1	i	i	6.3µM	i	i	?
CCOc1ccc(N(CC)S(=O)(=O)N2CCCC(C(=O)Nc3ccc(OC)c(Cl)c3)C2)cc1 (stereo not drawn)	i	nt	nt	i	i	?
CCN1CCN(Cc2ccc(NC(=O)c3cc(NC(=O)c4cc5cccc(OC)c5o4)cc(OC)c3)cc2C(F)(F)F)CC1	?	nt	i	-102!	13µM!	nt
Cc1cccc(Cn2c(=O)n(Cc3ccc4c(c3)OCO4)c(=O)c3oc4ccccc4c32)c1	i	nt	nt	i	i	i
CCOc1ccc(C(=O)N2CCCCC2CCN2CCOCC2)cc1 (stereo not drawn)	i	i	nt	i	i	?
Cc1cccc(-c2nnc(SCC(=O)N3c4ccccc4CCc4ccccc43)n2C)c1	i	?	?	-70.2	i	i
CCCS(=O)(=O)NCc1c(C)ncc2c1CCN(C(=O)/C=C/c1ccccc1)C2	i	nt	nt	nt	i	nt
CCOC(=O)c1c(C)[nH]c(C)c1S(=O)(=O)N1CCCC(C(=O)Nc2ccc(F)cc2F)C1 (stereo not drawn)	i	nt	nt	i	i	i
CCOc1ccc(Nc2nc(N)c(C(=O)c3ccccc3Cl)s2)cc1	i[7.34 µM]	nt	nt	-90	i[7.34 µM]	?
CCCOc1ncnc2c1[nH]c1ccc(C)cc12	nt	nt	12.6µM	nt	nt	nt
Cc1ccc(CC(=O)Nc2c(C(=O)N3CCN(c4ccccc4F)CC3)oc3ccccc23)cc1	i	i	nt	i	i	i
CC(=O)Nc1ccc(S(=O)(=O)NCCc2cn3ccsc3n2)cc1	i[7.34 µM]	nt	nt	i	i[7.34 µM]	i
COc1ccc(OC)c(NC(=O)COC(=O)c2c3c(nc4ccccc24)CCCC3)c1	nt	5.2µM	0.89µM	i	nt	21µM
CCCCCN1C(C(=O)c2ccccc2)=C(NC(=O)c2ccc(OC)cc2)c2ccccc2S1(=O)=O	i	?	nt	i	i	?
Cc1cccc2c1-c1sc(C(=O)Nc3cccnc3)cc1CO2	nt	nt	22µM	?	nt	nt
O=C1C=C(N2CCOCC2)c2cccc3cccc1c23	i	nt	nt	i	i	nt
Cc1ccc(-c2nc(-c3ccccn3)no2)cc1Cl	i	?	i	-64	i	1.4µM
Cc1cc(N/N=C/c2ccc(N(C)C)cc2)nc(NCc2ccccc2)n1	nt	nt	?	i	nt	nt
Cc1nn(S(=O)(=O)c2cccs2)c(C)c1Sc1ccc([N+](=O)[O-])cc1	?	i	10µM	-83.9	?	?
CC(=O)N1CCN(c2ccccc2NC(=O)COc2ccc(Cl)cc2Cl)CC1	nt	?	?	i	i	i
CCc1ccccc1OCC(=O)Nc1nc(-c2cccnc2)cs1	?	?	?	-65	?	i
COc1ccc(OCC(=O)NNc2c3ccccc3nc3ccccc23)cc1	i	?	6.3µM	-75	?	?
O=C(CCCN1C(=O)/C(=C\c2ccco2)SC1=S)Nc1ccc2ccccc2c1	?	?	?	-81.3	i	?
CN(CC(=O)Nc1ccc(Cl)cc1)S(=O)(=O)c1cccc2cccnc12	i	nt	?	i	i	nt
Cc1ccc(-c2nc(-c3ccccn3)no2)cc1	i	1.1µM	?	-91	i	0.32µM
O=C(c1ccc(-c2ccccc2)cc1)N1CCN(c2nc3ccccc3o2)CC1	i	nt	i	i	i	nt
CCOC(=O)c1c(C)n(-c2ccccc2)c2ccc(OC(=O)c3ccccc3NC(=O)C(C)(C)C)cc12	i	nt	nt	-94	i	i
CN(C)c1ccc(/C=C/c2sc3ccccc3[n+]2Cc2ccccc2)cc1	i	nt	nt	nt	i	nt
